In the library only some 4% were active in any assay of this set; here they are far more common.
Mtb FBA inh = Mtb FBA enzyme inhibitors, primary screen, biochemical, fluorescence, strain H37Rv; hit rate 2.3% among 360,000; AID 588726, 2011; purified M. tuberculosis FBA, fluorescence read-out; inhibition, % at 1 µM; in the data active = inhibition above about 27%;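 note: 0% = vehicle and 100% = reference inhibitor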
Rv3671c inh = Rv3671c serine protease inhibitors, primary screen, biochemical, fluorescence polarization, M. tuberculosis H37Rv; P9WHR9; inhibition, % at 5.96 µM; hit rate 0.048% among 320,000; in the data active = inhibition above about 38%;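 note: extracellular domain of Rv3671c used as enzyme; 0% = enzyme with DMSO and 100% = no enzyme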
UGM FP inh = M. tuberculosis UGM enzyme inhibitors, primary screen, biochemical, fluorescence polarization, single point; purified UGM, fluorescence polarization probe displacement; inhibition, % at 10 µM; hit rate 0.06% among 320,000; in the data active = inhibition above about 10%, passing the limit was not always enough; inconclusive = no clear call, values can overlap the other calls
Target sequence (P9WIQ1 whole entry, looked up): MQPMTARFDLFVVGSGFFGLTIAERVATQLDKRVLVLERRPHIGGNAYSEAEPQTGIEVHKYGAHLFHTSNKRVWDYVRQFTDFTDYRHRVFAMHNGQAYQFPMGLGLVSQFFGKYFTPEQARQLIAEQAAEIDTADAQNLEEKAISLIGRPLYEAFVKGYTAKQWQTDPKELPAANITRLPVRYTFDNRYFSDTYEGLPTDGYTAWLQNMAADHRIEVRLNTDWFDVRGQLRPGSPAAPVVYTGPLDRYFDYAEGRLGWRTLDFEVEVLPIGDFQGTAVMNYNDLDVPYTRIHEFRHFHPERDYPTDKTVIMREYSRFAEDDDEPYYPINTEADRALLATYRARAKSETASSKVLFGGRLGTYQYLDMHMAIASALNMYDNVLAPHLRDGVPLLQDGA
RecA splice inh = Mtb RecA intein splicing inhibitors, primary screen, biochemical, fluorescence, HTS | hit rate 0.75% among 290,000 | cell-free RecA intein splicing | Protein RecA (Mycobacterium tuberculosis (strain ATCC 25618 / H37Rv)), P9WHJ3 | inhibition, % (test concentration not listed); in the data active = inhibition above about 30%; inconclusive = no clear call, values can overlap the other calls;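 note: 0% = vehicle wells and 100% = reference inhibitor control wells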
Mtb bLac sens = beta-lactam sensitization of Mtb H37Rv, H37Rv; inhibition, % at 25 µM; M. tuberculosis H37Rv growth with meropenem, percent inhibition; hit rate 0.27% among 330,000; AID 434955, 2010; call rule not given here;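 note: growth measured after seven days incubation then overnight dye step; 0% = bacteria only wells and 100% = bacteria with antibiotic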
GDH-TPI counter = GDH-TPI coupling enzyme inhibitors, primary screen, artefact control for M. tuberculosis FBA inhibitor project, biochemical, absorbance, full deck; GDH-TPI coupled enzyme counterscreen, NADH absorbance; inhibition, % at 4.8 µM; hit rate 1.2% among 360,000; AID 588335, 2011; in the data active = inhibition above about 30%;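 note: 0% = DMSO wells and 100% = wells lacking the enzyme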
* hit, by the source's call; i = inactive; ? = inconclusive; . = no result given; + = active, no number.

SMILES	Mtb FBA inh	Rv3671c inh	UGM FP inh	RecA splice inh	Mtb bLac sens	GDH-TPI counter
CCC1(C)Cc2ccccc2-c2nc(NCCCO)n(-c3ccccc3)c(=O)c21 (stereo unspecified)	+	2	-1	5	15	12
O=[N+]([O-])c1ccc(O)c(-c2cc(C(F)(F)F)nc(-c3ccccc3)n2)c1	1	-8	0	8	99	8
CN(C)c1ccc(/C=C(/NC(=O)c2ccccc2Cl)C(=O)NCCN2CCOCC2)cc1	-2	-25	1	-9	-6	42*
COc1ccccc1CN1[C@@H](CC(=O)O)c2cc(F)ccc2S1(=O)=O	4	5	1	0	3	9
COCCN(C(=O)CCC(=O)Nc1ccccn1)C(C(=O)NC(C)(C)C)c1ccc(OC)cc1 (stereo unspecified)	1	2	-2	-1	-1	5
Cc1ccc(Cn2ccc(-c3cnc(-c4ccccc4)s3)n2)cc1	52*	-7	3	-2	23	26
O=C1C(Oc2ccccc2)C(c2ccc3c(c2)OCO3)N1CCc1ccc(F)cc1 (stereo unspecified)	2	6	0	-12	?	33*
Cc1cc(=O)oc2cc(NC(=O)CCC(=O)O)ccc12	197*	-3	-1	0	-5	9
COCCN(Cc1ccc(OC)cc1)c1c(C)nc2ccc(C(=O)Nc3ccc(NC(C)=O)cc3)cn12	-2	.	.	.	.	4
COc1cccc(OCCn2c(C)c(/C=N/n3cnnc3)c3ccccc32)c1	0	-14	3	10	-3	34*
Cc1ccc(C(C)C)c(OCC(=O)NNC(=O)Cn2[nH]c(=O)c3ccccc3c2=O)c1	-1	-25	0	.	-4	-3
CN(C)N=Nc1nc2c(c(=O)n(C)c(=O)n2C)n1C	0	6	1	0	-2	34*
CCCn1nnnc1NCc1ccc(C(C)C)cc1	0	-2	0	-3	-1	1
COc1ccc(-c2c(NC(=O)c3ccco3)oc3ccccc3c2=O)cc1	1	-7	2	-4	8	40*
CCN(CC)Cc1c(O)ccc2c(=O)c(-c3ccccc3OC)coc12	116*	-3	3	.	1	15
CC1(C)N=C(SCC(=O)Nc2ccc(Cl)cc2Cl)C(c2ccccc2)=N1	-7	-4	3	32*	0	9
O=C(CN1CCCCC1)Nc1nnc(-c2ccc([N+](=O)[O-])cc2)s1	1	2	1	0	95	41*
COc1cccc2c1C(=O)c1c(O)c3c(c(O)c1C2=O)C[C@@](O)(C(=O)CO)C[C@@H]3O[C@H]1C[C@H](N)[C@@H](O)[C@H](C)O1	1	37	38*	-7	94	20
Fc1ccccc1N1CC(c2ccccc2)C(c2cccs2)=N1 (stereo unspecified)	161*	0	1	.	6	-3
COc1ccccc1C(=O)N/C(=C/c1ccc2c(c1)OCO2)C(=O)Nc1ccc(C(=O)O)cc1	15	-4	1	3	-5	26
C#CCSc1nnc(-c2c[nH]c3ccccc23)n1C	4	4	1	0	-5	12
O=C1CCc2cc(S(=O)(=O)Nc3cccc(F)c3)cc3c2N1CC3	1	0	1	-2	-12	-4
O=S(=O)(c1ccc(F)cc1)N1CCC2(CC1)OCCN2S(=O)(=O)c1cccs1	2	4	3	1	-5	3
C#CCSc1nnc(-c2sc(-c3ccccc3)nc2C)n1C	36*	-4	0	-2	77	7
O=C(NNc1nc2cc3c(cc2s1)OCCO3)c1ccc(F)cc1	2	10	-3	-5	25	1
SMILES	Mtb FBA inh	Rv3671c inh	UGM FP inh	RecA splice inh	Mtb bLac sens	GDH-TPI counter
Cc1cccn2c(=O)c3cc(C(=O)NCC4CCCO4)c(=N)n(CCN4CCOCC4)c3nc12 (stereo unspecified)	145*	3	1	i	-4	24
C=CCOc1ccc(/C(O)=C2\C(=O)C(=O)N(CCOC)C2c2cccnc2)cc1 (stereo unspecified)	3	4	1	1	-2	34*
COC(=O)c1cc2c(-c3ccccc3)cc3ccccn3c-2c1C(=O)OC	-4	0	0	-2	20	35*
COCCn1c(-c2ccc(OC)cc2)c(-c2ccc(OC)cc2)oc1=O	131*	-5	4	1	9	-3
O=C(CSCc1c(F)cccc1Cl)NNC(=S)NC1CCCCC1	2	-2	3	4	-1	3
CC(C)(C)NC(=O)CCN(/N=C/c1ccncc1)C1=NS(=O)(=O)c2ccccc21	0	-9	5	0	-4	16
CC1=CC2(O)OCCN(CCO)C2=CC1=O (stereo unspecified)	5	-4	0	66*	-1	0
Cc1cccc(-c2nnc(SC(C)C(=O)N3CCOCC3)o2)c1 (stereo unspecified)	1	4	3	1	1	-6
CN1CCN(c2nc(Nc3ccccc3)nc(N)c2[N+](=O)[O-])CC1	-2	2	0	11	-3	24
Cc1[nH]c2ccccc2c1-c1nc2ccccc2[nH]1	14	-5	-1	2	-12	11
Cc1ccc(/C=N/Nc2nncc(-c3ccccc3)n2)o1	-3	5	4	-5	-7	44*
CC(=O)N1c2ccc(S(=O)(=O)N3CCC(C(=O)N4CCN(c5ccc(Cl)cc5)CC4)CC3)cc2CC1C (stereo unspecified)	-1	-1	-1	2	-7	1
COc1ccc(/C=C/C(=O)Nc2ccc3nc4n(c(=O)c3c2)CCCC4)cc1OC	0	-5	-2	-13	1	36*
OCc1cc(C(O)CNCCCCCCOCCCCc2ccccc2)ccc1O (stereo unspecified)	28*	-11	-1	1	6	3
CCOC(=O)Nc1ccc2c(CN3CCC(C(=O)OC)CC3)cc(=O)oc2c1	21	-2	1	-2	2	7
CC(=O)Nc1ccc(NC(=O)c2ccc(-c3ccnn3C)c3ccoc23)cc1	-2	.	.	.	.	11
CCC(=O)N1CCCC(C)(C(=O)NS(=O)(=O)c2cccs2)C1 (stereo unspecified)	3	.	.	.	.	4
Cc1cccc(-n2c(O)c(/C=N/NC(=O)c3ccccc3Cl)c3ccccc3c2=O)n1	27	10	0	-39	0	35*
CN(C(=O)COC(=O)c1ccc(F)c(S(=O)(=O)N2CCOCC2)c1)C1CCS(=O)(=O)C1 (stereo unspecified)	1	-1	0	-3	-14	-2
O=S(=O)(c1ccccc1)n1ccc(-c2cnc(-c3ccccc3)s2)n1	2	-5	-4	1	-5	5
COc1cc2ccc(=O)oc2cc1OCC(O)C(C)(C)O (stereo unspecified)	138*	4	-1	-7	-4	21
COc1cc(/C=N/NC(=S)NCCN2CCOCC2)ccc1O	2	10	1	-5	5	48*
COc1ccc(C)cc1-n1nnnc1SCc1nc(N)nc(N(C)C)n1	-5	.	.	.	.	6
Cc1ccc(-c2nnc(N)s2)cc1	4	6	2	0	68	2
Cc1cc2[nH]c(=O)c(=O)[nH]c2cc1S(=O)(=O)Nc1cccc(F)c1	2	2	-2	-6	-6	7

Source: PubChem
